Each structure is given as a SMILES string. Activity calls are given as the source filed them. How the source made its calls: active means hit-call score of the fitted dose curve at least 0.9, where 1 is the maximum; inactive means score below 0.9.

One may read the AC50 as the concentration at which the activity in the assay is half-maximal.

The assay can be described thus: CCTE_Shafer_MEA_acute_cross_correlation_HWHM: CCTE's Neural Acute Assay for Cross Correlation at Half Width at Half Maximum, Shafer Lab (AID 2284026). As to the method: CCTE_Shafer_MEA_acute assay is conducted using Axion Biosystems 48 well microelectrode array (MEA) plates and Maestro recording system. Each well of the MEA plate contains a grid of 16 microelectrodes embedded in the culture surface. Electrically active cells, such as neurons, can be cultured over the electrodes, and electrical activity in these cells can be recorded extracellularly. The spontaneous firing of neurons is captured from each electrode on a microsecond timescale providing both temporally and spatially precise data. […] The CCTE_Shafer_MEA_acute assay uses primary cultures of rat cortical neurons. As these cultures mature over time, neural networks develop functional activity and form cohesive networks in which electrical activity can be highly coordinated. Baseline 40-minute recordings are made on days post-plating 13 or 15, followed by a secondary 40-minute recording after chemical exposure.CCTE_Shafer_MEA_acute_cross_correlation_HWHM is a component of the CCTE_Shafer_MEA_acute assay. It measures the distance along the x-axis (phase lag) from the left half maximum height to the center of the cross-correlogram of action potential firing during a recording in a microelectrode array (MEA) using Axion Biosystems Maestro 768 channel amplifier with the AxIS adaptive spike detector. Smaller values indicate a narrower correlogram (greater synchrony). The recordings before and after chemical treatment are used to calculate a percent change in the half width at half maximum of the cross-correlogram in each well.Data from the assay component CCTE_Shafer_MEA_acute_cross_correlation_HWHM was analyzed into 1 assay endpoint. This assay endpoint, CCTE_Shafer_MEA_acute_cross_correlation_HWHM, was analyzed in the negative analysis fitting direction relative to DMSO as the negative control and baseline of activity. Using a type of functional reporter, gain or loss-of-signal activity can be used to understand electrical activity.
Spontaneous activity in the cortical cultures was recorded using an Axion Biosystems Maestro 768 channel amplifier and Axion Integrated Studios (AxIS) v1.8 (or later) software. The amplifier recorded from all channels simultaneously (gain = 1200 x; sampling rate = 12.5 kHz/channel): raw signals were filtered with a Butterworth band-pass filter (300-5000 Hz), which filters out slower local field potentials leaving only fast potentials, i.e., "spikes", arising from extracellular currents associated with action potentials (Pine 2006; Wheeler and Nam 2011). On-line spike detection of filtered signals was conducted with the AxIS adaptive spike detector, using a threshold of 8x the root mean squared (rms) noise on each channel. Any electrodes with rms noise levels greater than 5 uV were grounded (e.g., no data were recorded). Once grounded, an electrode was grounded for the duration of the experiment. All recordings were conducted at 37 C. Wells were deemed usable if on the day of the exposure >/= 10 electrodes were active (defined as >/= 5 spikes/min). On DIV 13 or 15, a minimum of three wells from one cortical culture preparation were treated with each compound (0.03-40 uM). Prior to recording baseline activity, each mwMEA plate was placed in the Maestro at 37 C and allowed to sit for 20 min while firing rates stabilized. Baseline activity (40 min) was recorded before the addition of each compound. An additional 40 min of spontaneous activity was recorded in the presence of each compound. Changes in network parameters relative to baseline were assessed following compound treatment.
With `C[C@]12CCC(=O)C[C@@H]1CC[C@@H]1[C@@H]2CC[C@]2(C)[C@@H](O)CC[C@@H]12`, the AC50 is 33.3 µM (active).
Still for that read-out and setting: the same measure for `CCC(C)(C)c1ccc(O)c(C(C)(C)CC)c1`: 9.83 µM (active); for `CCCCCCCCc1ccc(O)cc1`: 9.18 µM (active).
In the case of `C=C(C)C(=O)[O][Sn]([CH2]CCC)([CH2]CCC)[CH2]CCC`, the result was inactive.
`CC(=O)[O][Hg][c]1ccccc1`: the AC50 was 33.9 µM (active).
Still for that read-out and setting: the same measure for `CC(=O)OC(c1ccccc1)C(Cl)(Cl)Cl` (stereo not drawn): 24.9 µM (active); for `CC(C)(C)c1cc(O)ccc1O`: 29.3 µM (active).
On to `O=C(O)C(Cl)(Cl)Cl`, for which the compound was called inactive.
As to `CC(C)(C)CC(C)(C)c1ccc(O)cc1`, the AC50 was 36.4 µM (active).
Same read-out and setting: the same measure for `CC(C)(c1ccccc1)c1ccc(O)c(C(C)(C)c2ccccc2)c1`: 9.24 µM (active).
Still for that read-out and setting: with `CCN1CCC2(CC1)COc1cc3c(cc12)N(C(=O)c1ccc(-c2ccc(-c4nnc(C)o4)cc2C)cc1)CC3` the figure was 31.2 µM (active).
Take `CC(C)(OO)c1ccccc1`: the compound was called inactive.
For `O=C(O)C(F)(F)C(F)(F)C(F)(F)C(F)(F)C(F)(F)C(F)(F)C(F)(F)C(F)(F)C(F)(F)C(F)(F)F`, the call was inactive.
For the compound `COC(=O)Cc1ccccc1`, the result was inactive.
For `CCOP(=S)(OCC)SCSP(=S)(OCC)OCC`, the AC50 is 32.7 µM (active).
Consider `O=C(Nc1ccc2[nH]ccc2c1)c1cc2cc(F)ccc2n1Cc1cccc(F)c1`, for which the result was inactive.
Still for that read-out and setting: with `ClC1(Cl)C2(Cl)C3(Cl)C4(Cl)C(Cl)(Cl)C5(Cl)C3(Cl)C1(Cl)C5(Cl)C24Cl` (stereo not drawn) the entry was “inactive”.
Regarding `O=C1C2(Cl)C3(Cl)C4(Cl)C(Cl)(Cl)C5(Cl)C3(Cl)C1(Cl)C5(Cl)C24Cl` (stereo not drawn), the AC50 is 7.01 µM (active).

The record behind these values is PubChem BioAssay (EPA / NIEHS).
